Measurements reported in PubChem BioAssay AID493027 (The Scripps Research Institute Molecular Screening Center, 2011).
In all, about 2,000 compounds went through this assay and about 45 (2%) were called active. The full list was thinned out, with actives kept by preference. Values without a mark were called inactive.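 How the source made its calls: active means inhibition above the screen-wide mean inhibition plus 3 SD (cut at about 44% in these data); inactive means the rest.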

These molecules were tested against Perilipin-1 (Homo sapiens) + 1-acylglycerol-3-phosphate O-acyltransferase ABHD5 (Homo sapiens) (UniProt O60240+Q8WTS1) (assay: blockers of ABHD5 binding to perilipin-1 – cell lysate, split luciferase complementation, luminescence, NIH validation set, pilot screen (AID 493027;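 further: 0% = DMSO wells with the 100% control not disclosed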)). Details: split G. princeps luciferase complementation, 4 h; at 7.9 µM, hits give high values.
Perilipin-1 (Homo sapiens) + 1-acylglycerol-3-phosphate O-acyltransferase ABHD5 (Homo sapiens), sequence (O60240 whole entry, looked up): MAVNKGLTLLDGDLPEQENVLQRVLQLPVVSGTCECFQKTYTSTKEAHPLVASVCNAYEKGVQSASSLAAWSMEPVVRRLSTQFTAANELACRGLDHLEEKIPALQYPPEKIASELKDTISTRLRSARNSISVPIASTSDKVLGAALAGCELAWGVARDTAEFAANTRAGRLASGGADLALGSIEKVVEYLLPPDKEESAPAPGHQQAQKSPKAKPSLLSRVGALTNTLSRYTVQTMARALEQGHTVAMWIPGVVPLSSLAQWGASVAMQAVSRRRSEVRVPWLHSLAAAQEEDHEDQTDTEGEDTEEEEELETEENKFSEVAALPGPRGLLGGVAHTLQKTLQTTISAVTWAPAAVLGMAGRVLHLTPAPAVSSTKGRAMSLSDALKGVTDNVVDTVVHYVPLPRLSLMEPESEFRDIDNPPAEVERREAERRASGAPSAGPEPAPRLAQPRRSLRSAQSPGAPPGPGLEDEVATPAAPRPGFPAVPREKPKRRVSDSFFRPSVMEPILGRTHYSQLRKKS
Perilipin-1 (Homo sapiens) + 1-acylglycerol-3-phosphate O-acyltransferase ABHD5 (Homo sapiens), sequence (Q8WTS1 whole entry, looked up): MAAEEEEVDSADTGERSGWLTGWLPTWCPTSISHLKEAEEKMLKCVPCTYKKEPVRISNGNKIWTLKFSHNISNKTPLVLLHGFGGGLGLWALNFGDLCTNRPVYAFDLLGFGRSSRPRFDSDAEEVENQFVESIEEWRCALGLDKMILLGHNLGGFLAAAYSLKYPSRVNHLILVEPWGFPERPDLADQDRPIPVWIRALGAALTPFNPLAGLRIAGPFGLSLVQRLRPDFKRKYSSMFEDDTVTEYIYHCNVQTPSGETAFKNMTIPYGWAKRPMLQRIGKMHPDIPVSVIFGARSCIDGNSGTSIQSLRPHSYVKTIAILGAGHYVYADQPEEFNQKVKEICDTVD

Question: For CCOc1ccc2nc(NC(=O)NC3CCCCC3)sc2c1, which inhibition is on record?
Answer: -5.14%

Question: For COC(=O)c1cc(COc2ccc3ccc(=O)oc3c2)c(C)o1, which inhibition is on record?
Answer: -9.09%

Question: For O=C1C(Cc2ccccc2)NC(=S)N1c1ccccc1 (stereo unspecified), which inhibition is on record?
Answer: -13.4%

Question: How did the inhibition turn out when COc1ccc(NC(=O)C2CCCN2C(=O)OC(C)(C)C)cc1 (stereo unspecified) was run?
Answer: -11.3%

Question: Which inhibition does the source give for COc1ccccc1C(CCN(Cc1ccccc1)C(C)=O)c1ccco1 (stereo unspecified) here?
Answer: 9.44%

Question: Which inhibition does the source give for COc1ccc(C2=CC(=O)C=CC2=O)cc1 here?
Answer: 73.7% (active)

Question: Which inhibition does the source give for Oc1ccccc1OCCOc1ccccc1OCCOc1ccccc1O here?
Answer: 8.26%

Question: How did the inhibition turn out when CCCOc1ccc(-c2cc(C(=O)NCC3CCCO3)c3ccccc3n2)cc1 (stereo unspecified) was run?
Answer: -2.49%

Question: How did the inhibition turn out when CC(=O)N(C(C)=O)c1nc2nc(C)cc(C)n2n1 was run?
Answer: -0.49%

Question: For CC(=O)Oc1ccc(C(=O)O)cc1OC(C)=O, which inhibition is on record?
Answer: 2.2%

Question: How did the inhibition turn out when COc1cc2c(cc1OC)CN(Cc1ccc(C)s1)CC2 was run?
Answer: 2.36%

Question: Which inhibition does the source give for C[C@]12CCC3C(CC=C4C[C@@H](O)CC[C@@]43C)C1CCC2[C@]1(C)CCC(=O)O1 (stereo partly specified) here?
Answer: 0.59%

Question: With COCCCN1C(=O)/C(=C\c2cccs2)C(C(=O)OC)=C1C as the molecule, how does the inhibition read?
Answer: 3.99%

Question: CC1(C)C(C=C(Cl)Cl)C1C(=O)N1CCN(Cc2ccccc2)CC1 (stereo unspecified) was tested. Which inhibition did it give?
Answer: -10.6%

Question: Which inhibition does the source give for COc1ccc(/C=C2\CCn3c2nc2cc(C(=O)O)ccc2c3=O)cc1OC here?
Answer: -6.3%

Question: For O=c1cc(CN2CCN(c3cccc(Cl)c3)CC2)c2cc(O)c(-c3ccccc3)cc2o1, which inhibition is on record?
Answer: 1.13%

Question: O=C1ON=C(c2ccc(Cl)cc2)/C1=C/c1ccc(O)cc1 was tested. Which inhibition did it give?
Answer: 82.8% (active)

Question: Which inhibition does the source give for Cn1c(=S)n(C)c2ccccc21 here?
Answer: -7.95%

Question: For COc1ccc(CNCCC(c2ccc(F)cc2)c2ccc(OC(C)C)cc2)cc1OC (stereo unspecified), which inhibition is on record?
Answer: -6.56%

Question: For O=C(Cc1ccccc1)NCC(=O)OCC(=O)c1ccccc1Cl, which inhibition is on record?
Answer: -13.7%

Question: For O=C(c1ccco1)N(CCC(c1ccccc1)c1ccco1)Cc1ccco1 (stereo unspecified), which inhibition is on record?
Answer: 56.6% (active)

Question: For Cc1ccc2c(c1)C(O)(CC(=O)/C=C/C=C/c1ccccc1)C(=O)N2 (stereo unspecified), which inhibition is on record?
Answer: 16.4%

Question: CCC1(c2ccccc2)NC(=S)N(c2ccc(C)c(C)c2)N1 (stereo unspecified) was tested. Which inhibition did it give?
Answer: -0.55%

Question: For CCc1ccc(/C=C2\SC(=S)N(CCC(=O)N3CCN(C)CC3)C2=O)cc1, which inhibition is on record?
Answer: -12.7%

Question: For COc1ccccc1C(CC(=O)Nc1ccccc1C)c1ccc(OC(C)C)cc1 (stereo unspecified), which inhibition is on record?
Answer: 0.34%

Question: With CNS(=O)(=O)c1ccc(C)cc1 as the molecule, how does the inhibition read?
Answer: -13.4%

Question: For CCOC(=O)N1CCN(Cc2nc(Cc3cccc(F)c3)no2)CC1, which inhibition is on record?
Answer: -1.53%

Question: With Cn1cc(CN2CCCC(CO)(Cc3cccc(Cl)c3)C2)cn1 (stereo unspecified) as the molecule, how does the inhibition read?
Answer: -10.7%

Question: With COc1ccc(/C=C2\CC/C(=C\c3ccc(OC)c(OC)c3)C2=O)cc1OC as the molecule, how does the inhibition read?
Answer: 59.1% (active)

Question: Which inhibition does the source give for CCN(CCCCCN(C)C)Cc1cc2ccccc2o1 here?
Answer: -7.75%

Question: Which inhibition does the source give for Cc1nc(C(=O)Nc2ccccc2Cl)cc2c1[nH]c1ccccc12 here?
Answer: -0.62%

Question: COc1ccc(O)c(C(=O)/C=C/c2cc3ccccc3o2)c1 was tested. Which inhibition did it give?
Answer: 66.9% (active)

Question: With Cc1cc(C(=O)Nc2ccccc2C(=O)N2CCCCC2)ccc1[N+](=O)[O-] as the molecule, how does the inhibition read?
Answer: -3.48%

Question: With Oc1[nH]c2ccccc2c1N=Nc1ccccc1 as the molecule, how does the inhibition read?
Answer: -0.17%

Question: How did the inhibition turn out when CC1(C)CC(C(CC(=O)N2CCCC2)Cc2ccccc2)CCO1 (stereo unspecified) was run?
Answer: -12.5%

Question: Which inhibition does the source give for COC(=O)C1=C(C)N(Cc2ccco2)C(=O)/C1=C\c1ccc([N+](=O)[O-])cc1 here?
Answer: 86% (active)

Question: With CC(CN1c2ccccc2Sc2ccccc21)N(C)C (stereo unspecified) as the molecule, how does the inhibition read?
Answer: -9.88%

Question: With COc1cc(OC)c(C2C(C#N)=C(N)OC3=C2C(=O)CC(C)(C)C3)cc1OC (stereo unspecified) as the molecule, how does the inhibition read?
Answer: -0.37%

Question: Which inhibition does the source give for COc1cccc2c(=O)c3ccccc3oc12 here?
Answer: -14.7%

Question: Which inhibition does the source give for OC(C#CCN1CCCC1)(c1ccccc1)c1cccnc1 (stereo unspecified) here?
Answer: 0.07%

Question: Which inhibition does the source give for COc1ccc(C=O)c(OC)c1 here?
Answer: 0.71%

Question: COc1ccc(Cc2nc(-c3ccc(Br)cc3)no2)cc1 was tested. Which inhibition did it give?
Answer: -12%

Question: Which inhibition does the source give for O=C(N1CCCCC1)C1(c2ccccc2)CCOCC1 here?
Answer: -5.12%

Question: Which inhibition does the source give for CSCC[C@H](NC(=O)OC(C)(C)C)C(=O)N1CCC(C(=O)N[C@@H](C)C(=O)O)CC1 here?
Answer: -2.64%

Question: Which inhibition does the source give for COC(=O)c1cc(C(=O)NCCC(C)C)cc([N+](=O)[O-])c1 here?
Answer: -28.2%

Question: Which inhibition does the source give for O=P(c1ccccc1)(c1ccccc1)c1nc(-c2ccc(Cl)cc2)oc1N1CCOCC1 here?
Answer: 2.59%
